From PMC5540273 (PLoS ONE, 2017) come the findings set out here.

Holding throughout (conditions): concentration: 1 μM, replicates: in singlicate; n = 1
For experiment [1], the system named is CDK2.
The subject of experiment [2] is CDK3.
Experiment [3] concerns CDK4-cyclinD1.
Experiment [4] relates to CDK4-cyclinD3.
Experiment [5] deals with CDK4.
For experiment [6], the system named is CDK5.
Experiment [7] concerns CDK7.
The test system of experiment [8] is CDK8.
Experiment [9] deals with CDK9.
In experiment [10] the test system is CDKL1.
Experiment [11] concerns CDKL2.
For experiment [12], the system named is CDKL3.
The subject of experiment [13] is CDKL5.
Experiment [14] has as its system CHEK1.
The test system of experiment [15] is CHEK2.
The test system of experiment [16] is CIT.
Experiment [17] relates to CLK1.
The test system of experiment [18] is CLK2.
Experiment [19] concerns CLK3.
Experiment [20] relates to CLK4.
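Also: KINOMEscan kinase panel screen.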

Take `Fc1ccc(-c2ncn(CCCNCc3ccccc3)c2-c2ccncc2)cc1`: the “%Inh” value in experiment [1] is on record as 0%; in [2], 7%; in [3], 0%; in experiment [4], 13%; in experiment [5] it was 0%; in experiment [6] it was 4%. Moreover, the “%Inh” value in [7] came to 27%; in experiment [8] it was 0%; in experiment [9], 0%; in experiment [10], 0%; in experiment [11] it was 0%; in experiment [12] it was 1%. For the same molecule, the “%Inh” value in [13] stood at 21%; in experiment [14], 17%; in experiment [15], 0%; in [16], 27%; in experiment [17], 33%; in [18] it was 1%. For the same molecule, the “%Inh” value in experiment [19] and in experiment [20] was 0% in each case.

With `CNc1nccc(-c2c(-c3ccc(F)cc3)ncn2CCCN2CCOCC2)n1` [SB-222516], the “%Inh” value in experiment [1] is 0%; in experiment [2], 0%; in experiment [3] it was 17%; in [4], 16%; in [5], 0%; in experiment [6] it was 0%. The “%Inh” value was determined as 7% in [7]; 38% in [8]; 0% in experiment [9]; 24% in experiment [10]; 6% in experiment [11]; 10% in experiment [12]. For the same molecule, the “%Inh” value in experiment [13] is reported as 2%; in [14] it was 0%; in experiment [15], 43%; in experiment [16], 0%; in [17], 4%; in experiment [18], 16%. The figures for the “%Inh” value in [19] and in experiment [20] were 18% and 3%, respectively.

Take `Nc1nccc2scc(-c3ccc4c(c3)CCN4C(=O)Cc3cc(F)ccc3F)c12` [GSK2587663]: the “%Inh” value in experiment [1] was 0%; in experiment [2] it was 18%; in [3], 0%; in [4], 0%; in experiment [5] it was 0%; in [6] it was 0%. For the same molecule, the “%Inh” value in experiment [7] was 0%; in experiment [8], 61%; in experiment [9], 0%; in experiment [10] it was 23%; in experiment [11], 17%; in [12] it was 0%. The “%Inh” value in experiment [13] turned out to be 0%; in [14] it was 8%; in experiment [15] it was 10%; in experiment [16], 27%; in experiment [17] it was 24%; in [18] it was 0%. Besides, the “%Inh” value is 93.5% in experiment [19] and 19% in experiment [20].

On to `O=c1cc(N2CCOCC2)nc2n(Cc3cccc(Cl)c3)ccn12` [GSK2296823], for which the “%Inh” value in [1] came out at 0%; in experiment [2], 3%; in [3], 0%; in [4] it was 13%; in [5], 0%; in [6], 0%. The “%Inh” value is on record as 0% in experiment [7]; 0% in [8]; 0% in [9]; 9% in [10]; 26% in [11]; 0% in experiment [12]. Moreover, the “%Inh” value in [13] is 4%; in experiment [14], 18%; in experiment [15], 0%; in [16], 10%; in experiment [17], 47%; in [18] it was 1%. The “%Inh” value in experiment [19] is 20%; in experiment [20], 24%.

With `COC(=O)c1c(-c2ccccc2)c2cc(Cl)ccc2c(=O)n1Cc1ccc(S(C)(=O)=O)cc1`, the “%Inh” value in [1] was 0%; in [2], 0%; in experiment [3], 0%; in experiment [4], 4%; in [5], 0%; in [6] it was 7%. Moreover, the “%Inh” value in experiment [7] worked out at 10%; in experiment [8] it was 0%; in [9] it was 7%; in experiment [10], 9%; in experiment [11], 0%; in [12], 0%. For the same molecule, the “%Inh” value in [13] is listed as 33%; in [14], 0%; in [15] it was 10%; in experiment [16], 4%; in experiment [17], 3%; in [18], 0%. Further, the “%Inh” value in experiment [19] and in experiment [20] was 10% each time.

Consider `Nc1nc(-c2ccc3c(N)n[nH]c3c2)cc(N2CCCCC2)n1` [GSK2228768], for which the “%Inh” value in experiment [1] worked out at 6%; in experiment [2], 17%; in [3], 0%; in experiment [4] it was 0%; in [5], 0%; in [6] it was 0%. In addition, the “%Inh” value in [7] worked out at 0%; in experiment [8] it was 0%; in [9], 0%; in experiment [10] it was 20%; in experiment [11], 0%; in [12] it was 0%. Also, the “%Inh” value in experiment [13] came out at 2%; in experiment [14], 0%; in experiment [15] it was 0%; in experiment [16], 18%; in [17] it was 29%; in experiment [18], 0%. Moreover, the “%Inh” value in experiment [19] came to 8%; in experiment [20], 19%.

Take `CCc1nc(-c2cccc(N(C)S(=O)(=O)c3ccccc3)c2)c(-c2ccnc(Nc3ccc(N4CCN(C(C)=O)CC4)nc3)n2)s1` [GSK1645895]: the “%Inh” value is given as 0% in experiment [1]; 0% in experiment [2]; 0% in experiment [3]; 3% in [4]; 0% in experiment [5]; 0% in experiment [6]. Besides, the “%Inh” value in [7] is listed as 0%; in [8], 0%; in experiment [9] it was 15%; in [10] it was 1%; in [11] it was 47%; in [12], 0%. For the same molecule, the “%Inh” value is 4% in experiment [13]; 7% in experiment [14]; 0% in [15]; 31% in experiment [16]; 25% in [17]; 12% in experiment [18]. Moreover, the “%Inh” value came out at 27% in experiment [19] and 0% in experiment [20].

With `Oc1ccc2ncnc(Nc3ccc(OCc4ccccc4)cc3)c2c1` [GI262866], the “%Inh” value in experiment [1] was determined as 0%; in experiment [2], 22%; in [3], 0%; in [4], 0%; in experiment [5], 16%; in [6], 0%. Further, the “%Inh” value was found to be 0% in [7]; 21% in [8]; 0% in experiment [9]; 0% in experiment [10]; 0% in [11]; 0% in [12]. The “%Inh” value came out at 7% in experiment [13]; 8% in experiment [14]; 23% in experiment [15]; 0% in experiment [16]; 37% in experiment [17]; 0% in [18]. The “%Inh” value turned out to be 21% in [19] and 19% in [20].

Consider `COC(=O)c1cccc(NC(=O)NCCNc2ccnc(Nc3ccc(F)cc3)n2)c1` [GSK1379883], for which the “%Inh” value was found to be 0% in experiment [1]; 2% in experiment [2]; 0% in [3]; 0% in experiment [4]; 34% in experiment [5]; 0% in [6]. Also, the “%Inh” value in experiment [7] was found to be 0%; in experiment [8], 8%; in experiment [9], 0%; in [10], 3%; in experiment [11], 5%; in [12] it was 0%. The “%Inh” value in [13] was 0%; in [14], 0%; in experiment [15], 5%; in experiment [16] it was 35%; in experiment [17], 15%; in [18] it was 0%. Further, the “%Inh” value in [19] is 14%; in [20], 42%.
